High-throughput results as filed in PubChem BioAssay.
S1P2 ag = S1P2 receptor agonists, primary screen, cell-based | Sphingosine 1-phosphate receptor 2 (Homo sapiens), O95136 | S1P2-expressing cell line, agonist reporter read-out | activation, % at 4.5 µM | actives 0.46% (n = 97,000) | AID 729, 2007; in the data active means activation above about 16%;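 further: 0% = vehicle low control and 100% = maximal reference agonist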
Target sequence (O95136 whole entry, looked up): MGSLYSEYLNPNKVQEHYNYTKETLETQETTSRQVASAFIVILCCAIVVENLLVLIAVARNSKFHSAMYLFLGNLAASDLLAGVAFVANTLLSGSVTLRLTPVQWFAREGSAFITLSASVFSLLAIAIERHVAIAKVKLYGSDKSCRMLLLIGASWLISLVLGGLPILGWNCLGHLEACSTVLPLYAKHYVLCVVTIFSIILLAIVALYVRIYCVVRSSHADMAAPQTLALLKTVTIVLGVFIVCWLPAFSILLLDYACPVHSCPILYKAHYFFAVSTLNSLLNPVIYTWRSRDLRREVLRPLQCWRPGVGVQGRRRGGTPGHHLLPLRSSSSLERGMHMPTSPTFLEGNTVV
PostGolgi yeast = phenotypic screen on post-Golgi transport, primary screen; post-Golgi transport phenotypic cell assay; inhibition, % at 10 µM; actives 0.9% (n = 98,000); AID 739, 2007;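 further: yeast cells grown in 1536-well plates; yeast grown about 18 h at 30C before absorbance read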
S1P2 antag = human S1P2 receptor antagonists, primary screen, cell-based | actives 0.21% (n = 97,000) | cell-based S1P2 antagonist assay, inhibition at 5 uM | Sphingosine 1-phosphate receptor 2 (Homo sapiens), O95136 | inhibition, % at 5 µM; in the data active means inhibition above about 45%;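 further: CRE beta-lactamase reporter cells expressing human S1P2 stimulated with S1P; 0% = agonist at EC80 alone and 100% = agonist plus reference antagonist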
GALR2 blocker = GALR2 antagonists in receptor-expressing cells, primary screen; actives 0.39% (n = 140,000); antagonist mode; inhibition, % at 4 µM; in the data active means inhibition above about 27%;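 further: cells stimulated with galanin 1-16 at roughly its EC80; 0% = agonist challenge control and 100% = basal control without agonist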
GALR2 agonist = GALR2 receptor agonists, primary screen, cell-based; Galanin receptor type 2 (Homo sapiens), O43603; GALR2-expressing cells, agonist activation read-out; activation, % (concentration not given with the values); actives 0.48% (n = 140,000); in the data active means activation above about 5%, passing the limit was not always enough;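 further: 0% = vehicle buffer wells and 100% = reference agonist at full effect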
PostGolgi ctrl = growth inhibition of yeast control strain, primary screen, counter-screen for post-Golgi transport modulator project; inhibition, % at 10 µM; AID 738, 2007; actives 5% (n = 98,000); efflux-deficient yeast background strain, growth absorbance A615, 16 h
GALR2 agon conf = GALR2 agonists, retest of hits, confirmation, cell-based; GALR2-expressing cells, agonist activation; actives 10% (n = 460); shares compounds with GALR2 agonist; activation, % at 5.6 µM; AID 864, 2007; in the data active means activation above about 8.4%;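 further: 0% = buffer-only vehicle wells and 100% = full reference agonist response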
BLA activ ctr = activators of NFAT-driven beta-lactamase reporter, confirmation, counter-screen for GALR2 agonist project, CHO NFAT-bla cells, FRET readout; shares compounds with GALR2 agonist; beta-lactamase FRET activation; activation, % at 5.6 µM; actives 10% (n = 460); AID 865, 2007;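 active means activation above the screen-wide mean activation plus 3 SD, cut at about 8% in these data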;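 further: 0% = DMSO with PBS wells and 100% = thapsigargin positive control wells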
An asterisk follows results filed as active; . = no result shown; ! = a repeat was not active. Many of the other results were omitted from the sample, so hits are more common in it than they were. Unless noted, no stated cut-off is given here; in the data, active means inhibition above about 30%; inactive means the rest.

SMILES | S1P2 ag | PostGolgi yeast | S1P2 antag | GALR2 blocker | GALR2 agonist | PostGolgi ctrl | GALR2 agon conf | BLA activ ctr
Cc1ccc(CN2C(=O)N/C(=C\c3ccc(N4CCOCC4)cc3)C2=O)cc1 | . | . | . | 12 | 8.7* | . | 4 | 8
CC(=NC(C)C)C1=C(O)C(C)OC1=O (configuration not stated) | . | . | . | -4 | -1 | . | . | .
Cc1ccc(S(=O)(=O)CCSc2cccc(C(=O)Nc3ccccc3C(=O)O)c2)cc1 | . | . | . | -16 | 0 | . | . | .
COc1ccc(NS(=O)(=O)c2ccc(S(=O)(=O)N3CCCC3)cc2)cc1 | -3 | -15 | -2 | -12 | 15* | -4 | -1 | 0
CCOC(=O)c1ccc(NC(=S)N2CCSC2c2ccc(Br)cc2)cc1 (configuration not stated) | . | . | . | -2 | 17* | . | 17* | 38*
CN(Cc1cc([N+](=O)[O-])c2cccnc2c1O)C1CCCCC1 | . | . | . | 6 | 23* | . | 0 | -2
Cc1ccc(CNC(=O)CCNC(=O)c2ccc(Br)o2)cc1 | -2 | -5 | -4 | -14 | 28* | 20 | -1 | -2
Cc1ccccc1Nc1nc(-c2sc(NC(=O)c3ccccc3)nc2C)cs1 | -12 | -6 | -10 | 0 | 19* | -2 | -1 | -3
N=C1C(c2ccccc2)=C(O)CN1c1cccc(S(=O)(=O)Nc2cccc(C(F)(F)F)c2)c1 | . | . | . | 5 | 0 | . | . | .
Nc1nnc(COc2ccccc2)s1 | -4 | . | 1 | 18 | -1 | . | . | .
O=C(Nc1ccccc1Br)C1CCN(C(=O)Cc2ccccc2)CC1 | . | . | . | 5 | -2 | . | . | .
Cc1ccc(C)c(NC(=O)/C(C#N)=C/c2cn(CC(=O)NCc3ccco3)c3ccccc23)c1 | . | . | . | -9 | 70* | . | 27* | 27*
COc1cc(NC(=S)NC(=O)c2ccccc2F)ccc1NC(=O)c1ccco1 | . | . | . | -11 | -1 | . | . | .
CCC(C)(C)n1nnnc1C(c1ccc(C)cc1)N(Cc1ccco1)Cc1cccs1 (configuration not stated) | 2 | -3 | -15 | -2 | -1 | 17 | . | .
CCCc1sc(N)nc1-c1ccc(C)cc1 | . | . | . | -7 | -1 | . | . | .
Cc1ccc2c(c1)cc(CN(Cc1ccc3c(c1)OCO3)C(=O)c1cnccn1)c1nnnn12 | -5 | 0 | -4 | -11 | -2 | 1 | . | .
CN(CC(O)CON=C1c2ccccc2-c2ccccc21)S(=O)(=O)c1ccc(Br)cc1 (configuration not stated) | . | . | . | -12 | 11* | . | 0 | 1
Cc1cc(C)c2nc(NNC(=O)c3ccc(S(=O)(=O)N4CCCC(C)C4)cc3)sc2c1 (configuration not stated) | . | . | . | 16 | 18* | . | 8.2* | -2
COc1ccc(C(C[N+](=O)[O-])c2c(-c3ccccc3)cc3ccccn23)cc1OC (configuration not stated) | -3 | 7 | 21 | 10 | -3 | 11 | . | .
CCOC(=O)c1cc2cc3ccccc3cc2[nH]1 | 15 | . | 15 | 4 | 22* | . | 4 | 11*
CSC1=NC2(CC(c3ccccc3)Oc3cc(O)ccc32)CC(C)(C)N1 (configuration not stated) | 1 | . | -15 | -20 | 20* | . | 9.2* | 78*
COc1ccc(Cl)cc1NC(=O)c1cccc(NC(=O)CCC(=O)O)c1 | . | . | . | 9 | -1 | . | . | .
C1CCN=C(NC23CC4CC(CC(C4)C2)C3)CC1 | . | . | . | -2 | -2 | . | . | .
CCCCCCc1cc2cc(C(N)=O)c(=N)oc2cc1O | 39* | -1 | -76 | -29 | 105* | 19 | 8 | 23*
Nc1nnnn1/N=C/C=C/c1ccccc1 | . | 2 | . | 0 | -2 | 0 | . | .
SMILES | S1P2 ag | PostGolgi yeast | S1P2 antag | GALR2 blocker | GALR2 agonist | PostGolgi ctrl | GALR2 agon conf | BLA activ ctr
CCOc1cccc2c1OC(c1cc(OC)c(OC)c(OC)c1)N1N=C(c3ccc(C)o3)CC21 (configuration not stated) | . | . | . | 14 | -2 | . | . | .
CCN1C(=O)c2cccc3c(NC(=O)c4ccc(OC)c(OC)c4)ccc1c23 | 2 | -4 | 10 | 6 | 0 | 11 | . | .
COc1ccc(S(=O)(=O)Nc2ccc(O)c(Sc3ncn[nH]3)c2)cc1 | 1 | . | -24 | 3 | -1 | . | . | .
COC(=O)c1ccc(C(=O)OC)c(NC(=O)CN(C)Cc2ccccc2)c1 | . | . | . | -10 | 0 | . | . | .
Cc1cc(NC(=O)c2ccccc2Cl)no1 | 0 | 8 | 15 | 13 | -1 | 9 | . | .
CCOc1cc(/C=N\NC(=O)Cn2nc([N+](=O)[O-])cc2C)ccc1OCc1cccc2ccccc12 | -4 | -1 | -23 | -12 | 35* | 6 | -1 | -3
O=C(CSc1nnc(NC(=O)c2ccc(S(=O)(=O)N3CCOCC3)cc2)s1)Nc1ccccc1C(F)(F)F | . | . | . | -2 | -1 | . | . | .
COc1ccc(S(=O)(=O)N2CCCCC2)cc1 | -4 | 0 | -8 | -1 | -3 | 14 | . | .
COc1cccc(-n2cnc(=O)c3cccnc32)c1 | . | . | . | -4 | -1 | . | . | .
COc1ccc(C(=O)c2sc(Nc3cccc(OC)c3)c(C(=O)Nc3cccc(C)c3C)c2N)cc1 | -2 | -1 | 6 | 9 | 16* | 0 | 1 | 0
C=CCn1c(SCC(=O)N2CCc3ccccc3C2)nnc1-c1ccncc1 | . | . | . | 3 | -1 | . | . | .
O=C(Nc1ccc2c(c1)OCO2)c1cccc2c1C(=O)N(Cc1cccnc1)C2 | . | 3 | . | 4 | 1 | 15 | . | .
S=C(Nc1ccccc1)Nc1ccc(Cl)cc1Cl | -10 | -3 | 25 | -4 | -1 | 0 | . | .
O=c1[nH]c2ccccc2nc1-c1cccs1 | 15 | 22 | -11 | 4 | 12* | -4 | 1 | 4
O=C(O)CN1C(=O)C2(OCCCO2)c2ccccc21 | -3 | -5 | -20 | -4 | 8 | 12 | 0 | -2
Cc1nc(SCC(=O)NCCc2ccccc2)nc(C)c1C | -4 | -8 | -3 | -12 | 0 | 22 | . | .
CCOc1cc(NC(=O)C2CCCCC2)c(OCC)cc1NC(=O)c1ccco1 | -3 | -12 | -26 | -13 | 32* | 2 | 0 | 0
CCCOC(=O)c1ccc(NC(=O)c2cc(OC)c(OC)c(OC)c2Br)cc1 | -3 | 2 | 6 | 11 | -4 | 17 | . | .
CCN(CC)S(=O)(=O)c1ccc(N/N=C/c2cc(OC)c(OC)cc2OC)nc1 | . | . | . | 9 | 49* | . | 21* | 33*
Cc1ccc(COCC(CC(C)C)N2CCN(C(=O)c3cccc(C(F)(F)F)c3)CCC2=O)cc1 (configuration not stated) | . | . | . | -13 | 8.9* | . | 0 | -4
